A short description of assay [1]: qHTS profiling for inhibitors of Plasmodium falciparum proliferation (AID 504749).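 For activity, negative = inhibition: 0% = DMSO vehicle and full inhibition = artemisinin control.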 Note: nearly all actives have a fitted effect of over 60% in size. Particulars: P. falciparum in erythrocytes, SYBR Green DNA, 72 h. In a few lines:
(§1)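 Readout was DNA-dye fluorescence from lysed cultures, ex 485/em 535 nm. Parasitized red cells had grown 72 h with compound; data scaled between 0.29 uM artemisinin and DMSO wells and corrected using vehicle-only plates.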
Background: qHTS replaces the single test concentration by a dilution series.

The next assay concerns 3D7. Described as above. Conditions: P. falciparum in erythrocytes, SYBR Green DNA, 72 h; series mostly up to 28.7 µM. The method in brief:
as §1

The subject of another assay is 7G8. The assay is described as above. Particulars: P. falciparum in erythrocytes, SYBR Green DNA, 72 h; series mostly up to 28.7 µM. In a few lines: as §1
For the next assay, the system named is AA1029. Described as above. Particulars: P. falciparum in erythrocytes, SYBR Green DNA, 72 h; series mostly up to 28.7 µM. The method in brief: as §1
In the next assay the test system is AS120. Described as above. Particulars: P. falciparum in erythrocytes, SYBR Green DNA, 72 h; series mostly up to 28.7 µM. In a few lines: as §1
The subject of the next assay is ATS189. Described as above. Conditions: P. falciparum in erythrocytes, SYBR Green DNA, 72 h; series mostly up to 28.7 µM. In a few lines:
as §1

[2] abbreviates: at 28.7 µM (top of the series), parasite line A.
Where [3] appears, read: at 28.7 µM (top of the series), parasite line B.
The mark [4] stands for this setting: at 12.8 µM (top of the series), parasite line A.
Setting [5] is: at 12.8 µM (top of the series), parasite line B.

Inconclusive results are not listed. A number with no mark means an inactive call. Active and inactive are the calls of the source. Calls come from the whole dose curve; as a rule, active = well fitted inhibition curve with a large enough effect; inconclusive = small, poorly fitted or top-dose-only effect; inactive = flat fitted curve, though single readings scatter.
Potency is the fitted concentration of half-maximal effect.

Turning to `Cc1c[nH]c2ccccc12`, the activity, negative = inhibition was -2.76% in assay [1] (setting [2]) and 2.47% in assay [1] (setting [3]). For the same compound, the Potency entry in the assay on 3D7, in the assay with 7G8, with AA1029, with AS120 and in the assay with ATS189 was “inactive” in each case.

Take `N#CCC(=O)NN`: the results for the activity, negative = inhibition in assay [1] (setting [2]) and in assay [1] (setting [3]) were 10.6% and 7.8%, respectively. Further, the Potency entry in the assay on 3D7, with 7G8, in the assay on AA1029, in the assay with AS120 and in the assay on ATS189 was “inactive” in each case.

In the case of `O=C(O)c1ccc(S(=O)(=O)N(Cl)Cl)cc1`, the activity, negative = inhibition in assay [1] (setting [2]) was -4.58%; in assay [1] (setting [3]), 5.75%. The Potency entry in the assay on 3D7, in the assay with 7G8, with AA1029, in the assay on AS120 and with ATS189 was “inactive” each time.

On to `O=S(=O)(O)c1ccc(O)cc1`, for which the activity, negative = inhibition in assay [1] (setting [2]) was 4.42%; in assay [1] (setting [3]), -3.84%. In addition, the Potency entry with 3D7, with 7G8, in the assay with AA1029, with AS120 and with ATS189 was “inactive” throughout.

Turning to `CCCCN=C(N)N=C(N)N`, the results for the activity, negative = inhibition in assay [1] (setting [2]) and in assay [1] (setting [3]) were -1.88% and 0.415%, respectively. In addition, the Potency result with 3D7, in the assay with 7G8, in the assay with AA1029, in the assay on AS120 and in the assay on ATS189 was “inactive” throughout.

As for `CCN1/C(=C/C=C/c2sc3ccccc3[n+]2CC)Sc2ccccc21`, the Potency in assay [1] (parasite line A) is 0.0891 µM (active); in assay [1] (parasite line B), 0.178 µM (active); in the assay with 3D7, 0.141 µM (active); in the assay on 7G8, 0.0794 µM (active); in the assay on AA1029 it was 0.178 µM (active); in the assay with AS120, 0.199 µM (active). Further, the Potency in the assay with ATS189 was 0.158 µM (active).

Turning to `O=C(Nc1ccc([N+](=O)[O-])cc1)Nc1ccc([N+](=O)[O-])cc1`, the activity, negative = inhibition in assay [1] (setting [2]) is 3.88%; in assay [1] (setting [3]), -6.66%. Also, the Potency with 3D7 is 7.08 µM (active); with 7G8, 1.41 µM (active). The Potency entry in the assay with AA1029, in the assay on AS120 and in the assay with ATS189 was “inactive” in each case.

On to `OC[C@H]1O[C@@H]2O[C@H]3[C@H](O)[C@@H](O)[C@@H](O[C@H]4[C@H](O)[C@@H](O)[C@@H](O[C@H]5[C@H](O)[C@@H](O)[C@@H](O[C@H]6[C@H](O)[C@@H](O)[C@@H](O[C@H]7[C@H](O)[C@@H](O)[C@@H](O[C@H]8[C@H](O)[C@@H](O)[C@@H](O[C@H]1[C@H](O)[C@H]2O)O[C@@H]8CO)O[C@@H]7CO)O[C@@H]6CO)O[C@@H]5CO)O[C@@H]4CO)O[C@@H]3CO`, for which the activity, negative = inhibition in assay [1] (setting [2]) is 8.7%; in assay [1] (setting [3]) it was 8.53%. Also, the Potency entry in the assay on 3D7, in the assay with 7G8, in the assay with AA1029, with AS120 and in the assay on ATS189 was “inactive” each time.

With `c1ccc(CC2=NCCN2)cc1`, the figures for the activity, negative = inhibition in assay [1] (setting [4]) and in assay [1] (setting [5]) were -1.06% and -2.59%, respectively. Moreover, the Potency entry in the assay on 3D7, in the assay on 7G8, in the assay with AA1029, in the assay on AS120 and in the assay on ATS189 was “inactive” in each case.

On to `CCOc1ccccc1OCCN[C@H](C)Cc1ccc(OC)c(S(N)(=O)=O)c1`, for which the activity, negative = inhibition was 7.23% in assay [1] (setting [2]) and 1.02% in assay [1] (setting [3]). The Potency entry in the assay with 3D7, with 7G8, with AA1029, with AS120 and in the assay with ATS189 was “inactive” throughout.

In the case of `O=C(O)Cc1csc(-c2ccc(Cl)cc2)n1`, the activity, negative = inhibition in assay [1] (setting [2]) is 1.5%; in assay [1] (setting [3]) it was 8.07%. In addition, the Potency entry in the assay on 3D7, in the assay with 7G8, in the assay with AA1029, with AS120 and in the assay on ATS189 was “inactive” throughout.

As for `FC(F)(F)C(F)(F)C(F)(F)C(F)(F)C(F)(F)C(F)(F)C(F)(F)C(F)(F)Br`, the figures for the activity, negative = inhibition in assay [1] (setting [2]) and in assay [1] (setting [3]) were 2.77% and -1.15%, respectively. The Potency entry in the assay on 3D7, in the assay on 7G8, in the assay with AA1029, in the assay on AS120 and in the assay on ATS189 was “inactive” each time.

Take `CCCCCCCCCCCCCC(=O)OC(C)C`: the activity, negative = inhibition in assay [1] (setting [2]) is 2.55%; in assay [1] (setting [3]) it was 10.9%. In addition, the Potency result in the assay with 3D7, with 7G8, in the assay on AA1029, in the assay on AS120 and in the assay with ATS189 was “inactive” in each case.

`Cc1c(-c2ccccc2)oc2c(C(=O)OCCN3CCCCC3)cccc2c1=O`: the results for the activity, negative = inhibition in assay [1] (setting [4]) and in assay [1] (setting [5]) were 0.972% and 6.11%, respectively. Also, the Potency entry in the assay on 3D7, in the assay with 7G8, with AA1029, in the assay on AS120 and in the assay on ATS189 was “inactive” each time.

On to `CCCCC(CC)COC(=O)c1ccc(N(C)C)cc1` (stereo not drawn), for which the activity, negative = inhibition in assay [1] (setting [2]) is 7.25%; in assay [1] (setting [3]), -4.81%. Also, the Potency entry with 3D7, in the assay with 7G8, with AA1029, in the assay on AS120 and in the assay with ATS189 was “inactive” in each case.

In the case of `CCOC(=O)[C@H](CCc1ccccc1)N[C@@H](C)C(=O)N1[C@H](C(=O)O)C[C@H]2CCCC[C@@H]21`, the results for the activity, negative = inhibition in assay [1] (setting [2]) and in assay [1] (setting [3]) were 8.44% and 4.83%, respectively. The Potency result in the assay on 3D7, with 7G8, with AA1029, in the assay with AS120 and in the assay on ATS189 was “inactive” each time.

On to `O=C1C(CCS(=O)c2ccccc2)C(=O)N(c2ccccc2)N1c1ccccc1` (stereo not drawn), for which the values for the activity, negative = inhibition in assay [1] (setting [4]) and in assay [1] (setting [5]) were -4.48% and 5.16%, respectively. Moreover, the Potency entry in the assay on 3D7, with 7G8, in the assay with AA1029, with AS120 and in the assay on ATS189 was “inactive” throughout.

In the case of `Cc1cccc(C)c1NC(=O)CN1CCCCCC1`, the activity, negative = inhibition in assay [1] (setting [2]) is 14.8%; in assay [1] (setting [3]), 4.72%. For the same compound, the Potency result with 3D7, in the assay on 7G8, in the assay with AA1029, in the assay with AS120 and with ATS189 was “inactive” in each case.

Consider `OCCOCCN1CCN(C2=Nc3ccccc3Sc3ccccc32)CC1`, for which the activity, negative = inhibition is 0.502% in assay [1] (setting [2]) and 13.4% in assay [1] (setting [3]). Moreover, the Potency result with 3D7, in the assay with 7G8, in the assay with AA1029, with AS120 and in the assay on ATS189 was “inactive” throughout.

These data come from PubChem BioAssay (NCATS).
